These results are taken from PubChem BioAssay (NCI).

This is part of a sample that, as a whole, favours compounds with a hit. Of some 83,000 tested, about 20% had one in any assay.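 48-hour exposure, single concentration, 96-well plates; percent growth endpoint where 0 means no net growth. Active: below 10.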 Values without a mark were called inactive. Calls of active or inactive are those of the source.

The test relates to SK-MEL-28 melanoma. The experiment in a line: NCI-60 one-dose screen, 48 h (100 = growth as untreated, 0 = no growth, -100 = all killed). As to conditions: 10 µM. On the procedure: Growth inhibition of the SK-MEL-28 human tumor cell line is measured as a screen for anti-cancer activity. Cells are grown in 96 well plates and exposed to the test compound for 48 hours. Compounds are tested at a single concentration, which is 10^-5 M for most compounds. The reported endpoint is percent growth (GI% or GIPRCNT), where numbers from 0 - 100% represent growth inhibition, and numbers from -100% - 0 represent cell death. For example, a value of 40 represents 60% growth inhibition. A value of 0 means no net growth occurred over the course of the experiment. A value of -40 indicates 40% of cells at the beginning of the experiment died by the end of the experiment. A value of -100 means all cells are dead at the end of the experiment.
NCI-60 Human Tumor Cell Lines Screen was performed using the standard one-dose NCI protocol, which is described in more detail at https://dtp.cancer.gov/discovery_development/nci-60/default.htm.
Compounds with GIPRCNT values below 10 were considered active. Activity score was based on GIPRCNT using the following formula: […]
Score is 0 for GIPRCNT values of 100 or above, 50 for GIPRCNT values of 0, and 100 for GIPRCNT values of -100.
For `C#Cc1ccc(-n2c(/C=C/c3ccc(O)cc3)nc3ncccc3c2=O)cc1`, the growth is 51.7%.

As to `O=S(=O)(NCCCNc1nccc(-c2c(-c3ccc(F)cc3)nc3sccn23)n1)c1ccc(F)cc1`, the growth is 67.3%. Take `O=C(C[P+](c1ccccc1)(c1ccccc1)c1ccccc1)C[P+](c1ccccc1)(c1ccccc1)c1ccccc1`: the growth was -42% (active). In the case of `N=c1c2c(-c3ccccc3)c(-c3ccccc3)n(Cc3ccccc3)c2ncn1CCCO`, the growth is 49.8%. As for `CN(C)c1ccc(/C=C/C=N/NC(=O)c2cc(O)c(O)c(O)c2)cc1`, the growth was 108%. For `COc1cc(C)ccc1C(=O)c1ccc(C)cc1OC`, the growth is 58.5%. To `COc1cc(Cl)cc(-c2nn(-c3cccc(NC(=O)Nc4ccc(Cl)c(Cl)c4)c3)cc2-c2ccncc2)c1` belongs 23.2%; to `CC1(C)OC2=C(CC1Br)C(=O)C(=O)c1ccccc12` (stereo not given), -94% (active). Consider `O=[N+]([O-])c1cccc(N=Cc2ccc3c(c2)OCO3)c1`, for which the growth was 117%.

Take `O=C1CC[C@@H]2CCCC[C@@H]2C1`: the growth was 112%. On to `Clc1ccc2c(NCCCNc3nccc(Nc4ccc(Br)cc4)n3)ccnc2c1`, for which the growth was -97.2% (active). The value for `Cc1ccc(C(=O)N2C/C(=C/c3ccc(F)cc3)C(=O)/C(=C/c3ccc(F)cc3)C2)cc1` was 105%; that for `O=C(N/N=C/c1ccccc1O)C(O)(c1ccccc1)c1ccccc1` was 69.7%; that for `N=c1nc(N)ncn1-c1ccccc1` was 98.6%.

Turning to `NC(=O)SCC(=O)Nc1ccc(S(N)(=O)=O)cc1`, the growth was 113%. To `COc1ccc(-c2nn(-c3cccc(NC(=O)Nc4cc(C(F)(F)F)cc(C(F)(F)F)c4)c3)cc2-c2ccncc2)cc1Cl` belongs -5.48% (active); to `O=c1cc(-c2ccccc2)[nH]n1-c1nc2ccccc2[nH]1`, 74.1%; to `COc1cc2cc3c(nc2cc1OC)CCN3Cc1ccc(NC(=O)c2ccc(Cl)c(C(F)(F)F)c2)cc1`, 97.9%. Take `Cn1c(N)c(N=Nc2ccc(S(=O)(=O)Nc3nccs3)cc2)c(=O)n(C)c1=O`: the growth is 112%.

`COc1cc(NC(=O)CSc2nc3ccccc3c(=O)n2CCc2ccccc2)cc(OC)c1OC`: the growth was 37.5%.

Consider `O=C(N/N=C\c1cc(Cl)ccc1[N+](=O)[O-])c1ccco1`, for which the growth was 110%. The value for `N=C(N)c1ccc(-c2ccc(-c3cccs3)s2)s1` was -94.7% (active); that for `O=C(O)c1ccc(P(=O)(O)O)c([N+](=O)[O-])c1` was 110%.

In the case of `CCCCC/C=C/C(=O)CCc1ccc(O)c(OC)c1`, the growth is 95.8%. On to `C#Cc1ccc(-n2c(/C=C/c3ccc4ccccc4c3)nc3ncccc3c2=O)cc1`, for which the growth is 58.8%. On to `CCN(CC)CCC(CNc1c(C)cnc2cc(Cl)ccc12)c1ccc(Cl)cc1` (stereo not given), for which the growth was -88.8% (active).

Consider `COc1ccc2c(c1)C(=O)c1c-2c(=O)n(CCCN(C)C)c2cc(OC)c(OC)cc12`, for which the growth was 111%. For `CCOC(=O)c1ccc(NC(=O)Nc2ncc(Cl)cc2Cl)cc1`, the growth was 106%. For `Cc1cc(C)c(NC(=O)c2sc3nc4c(cc3c2N)C(=O)CCC4)c(C)c1`, the growth was 56%. Turning to `CN(CCc1ccccn1)c1ccccc1`, the growth is 101%. The value for `O=c1oc2cc(OS(=O)(=O)c3ccccc3)ccc2c2c1CCCCC2` was 73.2%. Regarding `COc1ccc2c(c1)[n+]([O-])c(C#N)c(NC(=O)c1ccco1)[n+]2[O-]`, the growth was 120%. `O=[N+]([O-])c1ccc(Oc2cc(Cl)c(Cl)cc2Cl)c(C(F)(F)F)c1`: the growth was 101%.

For `CCCCCCc1cc(N=Nc2ccc(S(=O)(=O)Nc3cc(C)nc(C)n3)cc2)c(O)cc1O`, the growth is 115%. For `CSc1nn(-c2ccccc2)c2ncnc(Oc3ccccc3)c12`, the growth is 111%. Regarding `COC(=O)C1(C)Cc2cc(OC(C)=O)c(OC(C)=O)cc2N1` (stereo not given), the growth is 100%. For `Cc1cc(N(CCCNc2ccnc3cc(Cl)ccc23)Cc2cccs2)nc(Cl)n1`, the growth is 81.5%. With `Cc1ccc(NC(=O)Nc2cccnc2)cc1NC(=O)Nc1cccnc1`, the growth is 98.8%. Consider `CN(C)CCN=c1nc2c(c(N)n1-c1ccccc1)c(=S)n(-c1ccccc1)c(=S)n2-c1ccccc1`, for which the growth is -100% (active). With `Cc1ccc(NC(=O)NC2CCCCC2)cc1`, the growth is 104%.
